From PubChem BioAssay (NCI)
Values joined by “and” are separate entries in the source; they are usually repeats but may differ in a detail not shown here. Equal entries are not always repeated. Compounds without any hit were thinned out: in the full panel of roughly 83,000, 20% have a hit.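 Single-dose data. Exposure time 48 hours. Values below 10 considered active.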 Values without a mark were called inactive. Active and inactive are the calls of the source.

Test system: MDA-MB-468 breast
Assay: NCI-60 one-dose screen, 48 h (100 = growth as untreated, 0 = no growth, -100 = all killed)
Settings: 10 µM unless noted

Row | SMILES | growth
1 | CC(C)=NOC(C)C(=O)O (stereo not drawn) | 106%
2 | O=C(C[n+]1cccc2ccccc21)c1ccc(O)c(O)c1 | 16.1%
3 | CCN(CC)CC#CCOC(=O)[C@]1(C)CCC[C@]2(C)[C@H]3C[C@H]4C(C(C)C)=C[C@]3(CC[C@H]21)[C@@H]1C(=O)CCC(=O)[C@@H]14 | 11%
4 | Clc1ccc(SSc2ccc(Cl)cc2)cc1 | 95.7% and 95.5%
5 | O=C(Cc1ccc(Nc2ccnc(C(F)(F)F)c2)cc1)N/N=C/c1ccccc1O | 8.1% (active)
6 | O=S(=O)(NCCNc1nccc(-n2cnc3ccccc32)n1)c1ccc(Br)cc1 | 84%
7 | CCSc1ccc([C@@H]2[C@@H](N)C(=O)N2c2cc(OC)c(OC)c(OC)c2)cc1 | 17%
8 | c1ccc(-c2c(-c3ccccc3)[n+](Cc3ccc4ccccc4c3)c(-c3ccc(-c4nc5ccccc5s4)cc3)n2Cc2ccc3ccccc3c2)cc1 | -77.8% (active)
